Screens as filed in PubChem.
MPTP inh: mitochondrial permeability transition pore inhibitors, primary screen, biochemical, isolated mouse mitochondria, absorbance; AID 602449, 2012; inhibition, % at 10 µM; Ca2+ swelling absorbance, 30 min; actives 1.4% (n = 360,000);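 active = inhibition of 50% or more, scaled per plate between neutral and stimulator controls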;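 note: 0% = DMSO wells given calcium and 100% = 1 mM EGTA wells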
Mdm2-MdmX inh: inhibitors of human Mdm2-MdmX association, primary screen, cell-based, luminescence, split luciferase, SaOS-2, uHTS; Protein Mdm4 (Homo sapiens) + E3 ubiquitin-protein ligase Mdm2 (Homo sapiens), …; SaOS-2 split-luciferase Mdm2/MdmX complementation; actives 3% (n = 330,000); inhibition, % at 8 µM; AID 485346, 2010;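 active = inhibition of at least 50% at 8 µM in the primary screen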
Target sequence (O15151 whole entry, looked up): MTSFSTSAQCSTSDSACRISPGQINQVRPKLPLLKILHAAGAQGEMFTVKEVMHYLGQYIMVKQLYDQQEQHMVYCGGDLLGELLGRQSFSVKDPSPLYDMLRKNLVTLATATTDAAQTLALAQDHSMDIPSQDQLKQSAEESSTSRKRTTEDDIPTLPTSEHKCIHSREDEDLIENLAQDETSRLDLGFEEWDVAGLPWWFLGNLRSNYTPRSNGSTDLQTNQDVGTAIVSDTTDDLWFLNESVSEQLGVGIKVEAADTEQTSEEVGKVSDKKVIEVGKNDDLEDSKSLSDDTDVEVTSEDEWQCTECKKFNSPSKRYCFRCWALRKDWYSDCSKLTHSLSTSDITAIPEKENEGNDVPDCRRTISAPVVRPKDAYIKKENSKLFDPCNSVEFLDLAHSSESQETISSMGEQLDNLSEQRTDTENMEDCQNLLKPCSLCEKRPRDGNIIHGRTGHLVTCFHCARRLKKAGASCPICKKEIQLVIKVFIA
Target sequence (Q00987 whole entry, looked up): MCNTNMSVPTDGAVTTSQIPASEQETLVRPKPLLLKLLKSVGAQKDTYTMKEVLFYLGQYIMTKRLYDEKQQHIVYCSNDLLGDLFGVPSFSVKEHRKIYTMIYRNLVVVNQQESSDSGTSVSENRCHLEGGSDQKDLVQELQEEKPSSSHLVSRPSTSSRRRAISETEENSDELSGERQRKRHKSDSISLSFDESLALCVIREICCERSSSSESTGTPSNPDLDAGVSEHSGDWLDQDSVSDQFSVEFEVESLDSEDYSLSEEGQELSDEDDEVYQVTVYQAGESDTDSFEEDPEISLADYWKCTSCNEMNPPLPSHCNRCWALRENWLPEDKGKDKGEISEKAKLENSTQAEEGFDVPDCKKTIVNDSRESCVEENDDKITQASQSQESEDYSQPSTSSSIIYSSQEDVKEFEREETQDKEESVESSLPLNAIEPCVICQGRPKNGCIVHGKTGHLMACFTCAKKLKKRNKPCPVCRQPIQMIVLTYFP
Beta apoptosis: inhibitors of cytokine-induced beta cell apoptosis, primary screen, luminescence | actives 0.8% (n = 300,000) | protection from apoptosis, % (concentration not given with the values) | INS-1E cytokine-induced death, ATP luminescence, 48 h; percent of positive-control rescue, neutral wells zero;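 active = Every replicate reaches about 75%, or at least half do and their mean reaches it too, limit read from the data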;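 note: 0% = cytokine-treated negative control wells and 100% = positive control rescue; higher means more ATP so stronger rescue from cytokine killing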
Calb FLC: C. albicans growth inhibition with fluconazole, primary screen, CaCi-2 strain, Alamar Blue fluorescence; C. albicans CaCi-2 (fluconazole-resistant clinical isolate) + fluconazole, 48 h; actives 0.57% (n = 300,000); growth inhibition, % (concentration not given with the values);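 active = growth inhibition above about 58% in most replicates, limit read from the data, passing the limit was not always enough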;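 note: all wells also contain fluconazole at 8 µg/ml as a sub-toxic cotreatment; 0% = median of DMSO wells and 100% = median of geldanamycin control wells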
CSC inhib: cancer stem cell viability inhibitors, primary screen, luminescence | AID 2717, 2010 | inhibition, % at 7.5 µM | actives 1.1% (n = 300,000) | cancer stem cell-like cells viability; in the data active = inhibition above about 75%; tested in HMLE shEcad cells
* = called active by the depositor. Hits are enriched below; roughly 4.8% of the tested compounds scored in any of these assays.

Screening CCC(C)C(=O)Nc1nnc(CCc2ccccc2)s1 (stereo unspecified) returned MPTP inh -0.2, Mdm2-MdmX inh 8.6, Beta apoptosis -8.9, Calb FLC -4.4 and CSC inhib 9.3.
For CSc1ccc(C2c3[nH]c4ccccc4c3CCN2C(=O)c2ccnn2C)cc1 (stereo unspecified) the results were MPTP inh 2.3, Mdm2-MdmX inh -20.7, Beta apoptosis -2.0, Calb FLC 92.3* and CSC inhib 28.3.
`Clc1ccc(N/N=C/c2cccnc2)cc1` gave MPTP inh 3.3, Mdm2-MdmX inh -3.1, Beta apoptosis -2.9, Calb FLC 0.7 and CSC inhib 84.6*.
CN(C)CCCNc1ccc(-c2cc(Nc3cccc(Cl)c3)ncn2)cn1 was read as MPTP inh -1.4, Mdm2-MdmX inh 47.6, Beta apoptosis 13.1, Calb FLC -11.5 and CSC inhib 80.6*.
`CC(=O)Nc1ccc(Cl)cc1C(=O)c1ccc[nH]1` gave MPTP inh -0.8.
For O=C(CN1C(=O)/C(=C/c2ccccc2F)Oc2ccccc21)N1CCN(c2ccccn2)CC1 the results were MPTP inh 1.2, Mdm2-MdmX inh 39.4, Beta apoptosis -1.1, Calb FLC -0.6 and CSC inhib -15.2.
O=C(NCc1ccccn1)C(=O)NCC1OCCN1S(=O)(=O)c1ccc(F)cc1 (stereo unspecified) was read as MPTP inh -0.9, Mdm2-MdmX inh 18.2, Beta apoptosis 0.6, Calb FLC -5.1 and CSC inhib -3.7.
Screening Cc1ccnc(NC(=O)c2ccc([N+](=O)[O-])s2)c1 returned MPTP inh -0.9, Mdm2-MdmX inh -9.5, Beta apoptosis 82.2*, Calb FLC 19.7 and CSC inhib 2.5.
Screening COc1ccc(C(=O)Nc2ccc3c(c2)C(=O)N(C)C3=O)cc1OC returned MPTP inh 0.8, Mdm2-MdmX inh 7.2, Beta apoptosis 1.7, Calb FLC -11.1 and CSC inhib -1.1.
`CC(C(Sc1ccccc1N)c1ccccc1)[N+](=O)[O-]` (stereo unspecified) gave MPTP inh 4.4, Mdm2-MdmX inh 36.1, Beta apoptosis -1.8, Calb FLC -1.8 and CSC inhib 93.8*.
For CCc1ccc(C2c3[nH]c4ccccc4c3CCN2C(=O)c2ccc(=O)n(C)n2)cc1 (stereo unspecified) the results were MPTP inh -1.8, Mdm2-MdmX inh 17.3, Beta apoptosis 4.0, Calb FLC 88.2* and CSC inhib 20.8.
Screening Cc1ccc(C2=NNC3(CCOC(C)(C)C3)S2)cc1 (stereo unspecified) returned MPTP inh -0.3, Mdm2-MdmX inh -56.0, Beta apoptosis 8.6, Calb FLC 95.5* and CSC inhib -5.4.
`CCc1ccc(C(=O)NNc2ccc(F)cc2F)cc1` gave MPTP inh 1.0, Mdm2-MdmX inh 14.5, Beta apoptosis 4.1, Calb FLC 93.4* and CSC inhib 30.3.
For CC(=O)NNC(=S)NC(=O)C(c1ccccc1)c1ccccc1 the results were MPTP inh -0.6, Mdm2-MdmX inh 25.7, Beta apoptosis 15.8, Calb FLC 99.1* and CSC inhib 3.4.
For CSCCC(C(=O)NC1CCCC1)n1c(C2CCCC2)nc2ccccc21 (stereo unspecified) the results were MPTP inh 7.0.
Screening Cc1ccc(C)c(C(O)c2ncc(-c3ccccc3Cl)[nH]2)c1 (stereo unspecified) returned MPTP inh 0.7.
`CC1=C(C(=O)N(C(C)C)C(C)C)CC(CC(=O)NCc2ccco2)C(=O)N1CCCN1CCCC1=O` (stereo unspecified) gave MPTP inh -2.6.
`CC(C)(C)c1ccc(C(=O)NNc2ccc(F)cc2F)cc1` gave MPTP inh 4.0, Mdm2-MdmX inh -1.6, Beta apoptosis 1.4, Calb FLC 87.4* and CSC inhib 27.8.
For CC1CCC(C(C)C)C(OC(=O)C[n+]2cccc(C(N)=O)c2)C1 (stereo unspecified) the results were MPTP inh 0.6, Mdm2-MdmX inh 11.6, Beta apoptosis -7.3 and Calb FLC 3.9.
For C(=N\Nc1nc2ccccc2[nH]1)/c1ccccc1 the results were MPTP inh -0.9, Mdm2-MdmX inh -37.1, Beta apoptosis 11.6, Calb FLC -3.5 and CSC inhib -4.1.
CC(=O)Nc1ccc(C=NNC(=O)c2ccc(NS(=O)(=O)c3cccs3)cc2)cc1 was read as MPTP inh -0.9, Mdm2-MdmX inh -5.2, Beta apoptosis -2.1 and CSC inhib -6.5.
CCCCNC(=O)[C@@H]1CSC2c3ccccc3C(=O)N21 (stereo partly specified) was read as MPTP inh -1.3, Beta apoptosis -1.6, Calb FLC -2.5 and CSC inhib -5.1.
O=S1(=O)N=C(Nc2ccc(N3CCOCC3)cc2)c2ccccc21 was read as MPTP inh -1.9, Mdm2-MdmX inh 13.6, Beta apoptosis -0.8, Calb FLC 86.2* and CSC inhib 0.3.
Cc1ccccc1NCc1ccc([N+](=O)[O-])s1 was read as MPTP inh 1.0, Mdm2-MdmX inh -16.6, Beta apoptosis -6.5, Calb FLC 7.5 and CSC inhib 93.8*.
COCCN1C(=O)CN(S(C)(=O)=O)CC1(C)C(=O)Nc1ccc2c(c1)OCCO2 (stereo unspecified) was read as MPTP inh 0.1.
Screening COc1ccc(NC(=S)Nc2ncccc2C)cc1OC returned MPTP inh -0.7, Mdm2-MdmX inh -26.9, Beta apoptosis -2.6, Calb FLC 7.6 and CSC inhib -14.7.
Screening COc1cc(-c2nc3ccc(C)cn3c2NCc2ccccc2)ccc1-c1cccc(Cl)c1 returned MPTP inh 2.7, Mdm2-MdmX inh 41.7, Beta apoptosis 102.0* and CSC inhib 69.4.
Nc1ccc(Sc2ccc([N+](=O)[O-])cc2)cc1 was read as MPTP inh 7.5, Mdm2-MdmX inh 17.2, Beta apoptosis -2.9, Calb FLC 93.3* and CSC inhib 6.3.
`COc1ccc(/C=C/C(=O)c2ccncc2)c2ccccc12` gave MPTP inh 3.6, Mdm2-MdmX inh 35.1, Beta apoptosis 99.8*, Calb FLC 34.5 and CSC inhib 176.4*.
O=C(O)CCCC(=O)Nc1ccc(C(=O)NCc2cccnc2)cc1 was read as MPTP inh -2.4, Mdm2-MdmX inh -43.6, Beta apoptosis 101.1* and CSC inhib -0.8.
Screening CCCc1cc(=O)[nH]c(SCC(=O)Nc2sc(C(N)=O)c(C)c2C(=O)OCCOC)n1 returned MPTP inh 0.3, Mdm2-MdmX inh 17.5, Beta apoptosis 1.0 and CSC inhib 93.6*.
For O=C(NCC1CCCO1)c1nn2c(c1Cl)NC(c1ccc(F)cc1)CC2C(F)(F)F (stereo unspecified) the results were MPTP inh 0.1, Beta apoptosis -5.8 and CSC inhib -15.8.
Screening O=C1Cn2nnc(-c3ccccc3)c2C2c3ccccc3CCN12 (stereo unspecified) returned MPTP inh -0.3.
